Lassa entry = blocks Lassa virus binding or cell entry; Potency, µM (doses to about 49.2 µM), usual class: inhibitors; 4.1% of 18,000 active; Lassa virus pseudotyped entry inhibition, cell-based qHTS
Marburg entry = Marburg virus entry inhibition | Marburg virus pseudotype entry/binding inhibition, cell-based | Potency, µM (series often up to 49.2 µM), hits mostly inhibitors | 6.5% of 18,000 active | AID 720532
Numbers stand for hits; n = inactive; u = inconclusive; x = not tested or not shown; ! = repeats disagree; [ ] = remark or other dose. This is a sample that favours compounds with a hit; in the whole collection about 8.6% have one here. The call rests on the fitted dose curve; tested in HEK293 cells.

SMILES | Lassa entry | Marburg entry
O=[N+]([O-])c1ccc(-c2nc(-c3ccc(F)cc3)c(-c3ccncc3)[nH]2)cc1 | n | 11µM
O=C1Nc2cccc(Br)c2[C@@]12O[C@H](COc1ccccc1)CC1=CCCC12 (some centres undefined) | n[8.59 µM] | u
COC/C=C/C1=CC2=CC(=O)C(C)(O)C(=O)C2=CO1 (centres undefined) | n | n
Cc1ccc(O)c([C@H](CCN(C(C)C)C(C)C)c2ccccc2)c1 | u | 10µM
O=C(C1CCOC1)N1CCOc2ccc(CN3CCC(Oc4cccnc4)CC3)cc2C1 (centres undefined) | n | n
C=CCOc1ccccc1OCC(O)CNC(C)C (centres undefined) | n | n
O=C(O)c1ccccc1O[C@@H]1O[C@H](C(=O)O)[C@@H](O)[C@H](O)[C@H]1O | n | n
Oc1ccc2c3c1O[C@H]1[C@@H](O)CC[C@@]4(O)[C@@H](C2)N(CC2CCC2)CC[C@]314 | n | u
COc1ccc2c3c([nH]c2c1)[C@@H]1C[C@@H]2[C@@H](C[C@H](O)[C@H](OC)[C@H]2C(=O)O)CN1CC3 | n | n
FC(F)(F)c1cccc(C2=CCN(CCc3ccc4ccccc4c3)CC2)c1 | n | n
C[C@H]1[C@H]2CC[C@H]3C4CC=C5C[C@@H](N(C)C)CC[C@]5(C)C4CC[C@]23CN1C (some centres undefined) | n | 11µM
Cc1cc2oc(=O)cc(CN3CCCC3)c2cc1Cl | n | n
CCN1CCCC1CNC(=O)c1cnn(-c2nccc(-c3cc4ccccc4o3)n2)c1C1CC1 (centres undefined) | n | u
CN1CC[C@]2(C)c3cc(O)ccc3N(C)[C@@H]12 | n | 11.2µM
CCCN1CCCC(c2ccc(Nc3nc(Nc4cc(F)ccc4C(N)=O)c4cc[nH]c4n3)c(OC)c2)C1 (centres undefined) | u | 7.91µM
CN(Cc1ccco1)c1cc(-c2ccccc2Cl)ncn1 | n | n
COc1ccc2cc(C#N)c(=O)oc2c1 | n | n
CCN1CCCC1CNC(=O)c1cc(S(N)(=O)=O)ccc1OC (centres undefined) | n | n
CC(C)=CCN1C(=O)[C@]2(OCCC=C[C@H]2C)c2c(Br)cccc21 | n[8.59 µM] | n[8.59 µM]
O=C1N=C(O)CN1/N=C/c1ccc(-c2ccc([N+](=O)[O-])cc2)o1 | n | n
Cc1c(CN2CCOc3c(cc(-c4ncc(C(F)(F)F)cc4Cl)cc3OCC3CCCO3)C2)cnn1C (centres undefined) | n | n
CC(CCN1CCCCc2nc(C)c(C)cc21)=NO[C@@H](C)CN1CCCCc2nc(C)c(C)cc21 | x | n[8.59 µM]
CC(=O)O[C@H]1[C@H]2O[C@]23[C@@H]2CC[C@@H]4C[C@@H](O)CC[C@]4(C)[C@H]2CC[C@]3(C)[C@H]1c1ccc(=O)oc1 | 0.199µM | 0.0891µM
CC(C)C[C@H](NC(=O)[C@H](Cc1ccccc1)NC(=O)c1cnccn1)B(O)O | 2.8µM | 3.5µM
O=C(CN1Cc2ccccc2OC(c2ccsc2)C1)N1CCN(Cc2ccc3c(c2)OCO3)CC1 (centres undefined) | n | n
SMILES | Lassa entry | Marburg entry
COc1c2ccccc2nc2occc12 | n | n
COC(=O)[C@@H]1C2CC3c4[nH]c5cc(OC)ccc5c4CCN3CC2C[C@H](OC(=O)c2cc(OC)c(OC)c(OC)c2)C1OC (some centres undefined) | u | 12.6µM
COc1cccc2c1C13CC[N+]4(CC5CC5)CO[C@]1(CCC(=O)C3)C4C2 | n | n
C[C@@H]1O[C@H](O[C@H]2C[C@@H](O)[C@@]3(CO)[C@H]4[C@@H](O)C[C@]5(C)[C@@H](C6=CC(=O)OC6)CC[C@]5(O)[C@H]4CC[C@]3(O)C2)[C@@H](O)[C@H](O)[C@@H]1O | 3.2µM | u
COC(=O)C(C)c1ccc(C(=O)c2cccs2)cc1 (centres undefined) | n | n
CN1[C@@H]2CC[C@H]1CC(OC(=O)C(O)c1ccccc1)C2 (some centres undefined) | n | n
CCS(=O)(=O)Nc1cc(C(=O)N[C@H]2CCCCNC2=O)c2c(c1)nc(-c1ccccc1)n2C | n | n
C1CCC(C(CC2CCCCN2)C2CCCCC2)CC1 (centres undefined) | u | 3.98µM
O=c1[nH]c2cc([N+](=O)[O-])cc([N+](=O)[O-])c2[nH]c1=O | n | n
CC(C)=CCN1CC[C@]2(C)c3cc(O)ccc3C[C@H]1[C@H]2C | n | u
Nc1ccn([C@@H]2O[C@H](CO)[C@@H](OP(=O)(O)O)[C@H]2O)c(=O)n1 | n | n
O=C(NCc1nnc2n1CCN(Cc1cc(F)cc(F)c1)CC2)c1cccc(F)c1 | u | 5µM
CC(=O)C1=C(C)N(CC#C[Si](C)(C)C)C(=O)N(C(C)=O)C1c1ccccc1 (centres undefined) | x | n[8.59 µM]
O=c1[nH]cnc2c1ncn2[C@@H]1O[C@H](CO)[C@@H](O)[C@H]1O | n | n
COC1=CC(=O)C=C(OC)C1=O | 10µM | 7.08µM
O=C1C[C@@H](c2ccc(O)cc2)Oc2cc(O)cc(O)c21 | n | n
CCC(c1ccc(O)cc1)C(CC)c1ccc(O)cc1 (centres undefined) | u | n
ClC1=C(Cl)C(Cl)(C2(Cl)C(Cl)=C(Cl)C(Cl)=C2Cl)C(Cl)=C1Cl | u | 3.2µM
O=C([C@@H]1C[C@@H](Sc2nc3ccccc3[nH]2)CN1Cc1ccc(C(F)(F)F)cc1)N1CCN(c2ccccc2F)CC1 | n | u
Nc1nc(F)nc2c1ncn2[C@@H]1O[C@H](CO)[C@@H](O)[C@@H]1O | n | n
CCCCNc1c(C(=O)OCC)c(C)nc2c1cnn2CC | 25.1µM! | 7.94µM!
COc1ccc(C(CCN2CCOCC2)c2c(OC)cc(OC)c3c(-c4ccccc4)cc(=O)oc23)cc1 (centres undefined) | u | 22µM
OC(CCN1CCCCC1)(c1ccccc1)c1ccccc1 | u | 8.9µM
Cc1cccc(CNc2ccnc(-c3ccccc3CN(C)C)n2)c1 | u | 11.2µM
COc1cc(CN2CCN(CCCSc3cc(C(C)(C)C)c(O)c(C(C)(C)C)c3)CC2)cc(OC)c1OC | 20µM | 2.8µM
SMILES | Lassa entry | Marburg entry
N#Cc1ccc(OCc2cn(CC(=O)c3ccc(O)cc3)nn2)cc1 | n | n
CC(C)CC(NC(=O)CN)C(=O)NC(Cc1ccccc1)C(=O)O (centres undefined) | n | n
O=[N+]([O-])c1ccc(O)c2ncccc12 | 11.2µM | 15.8µM
COc1cccc([C@@H]2Oc3ccc(OC)cc3C[C@H]2OC(=O)NS(=O)(=O)c2ccc(F)cc2)c1 | n | n
Oc1ccc2c(c1)[C@@]13CCCCC1[C@@H](C2)N(CC1CCC1)CC3 (some centres undefined) | u | 10µM
CCN(CC)CCNC(=O)c1cnn(-c2nccc(-c3cc4ccccc4o3)n2)c1C | u | 13µM
COc1ccc(-n2[nH]c3c4c(ncc3c2=O)CCCCC4)cc1 | n | n
C[C@H]1CC[C@@]2(NC1)O[C@@H]1C[C@H]3[C@@H]4CC[C@@H]5C[C@@H](O)CC[C@@]5(C)[C@@H]4CC[C@]3(C)[C@@H]1[C@@H]2C | n | n
COc1cccc(CN2CCCC(c3nc(-c4ccncc4)ncc3-c3ccccc3)C2)c1O (centres undefined) | n | 11.2µM
CC(C)C[C@@H](NC(=O)[C@@H](O)[C@H](N)Cc1ccccc1)C(=O)O | n | n
O=c1c2ccccc2[se]n1-c1ccccc1 | 25µM! | 22µM!
COC(=O)/C=C\C(=O)N[C@@H]1CC[C@@]2(O)[C@H]3Cc4ccc(O)c5c4[C@@]2(CCN3CC2CC2)[C@@H]1O5 | u | 28.2µM

Assay outcomes as filed in PubChem.
